This passage reports composite z-score and composite Z-score results from PubChem BioAssay.

Activity calls are given as the source filed them.

Assay [1] concerns the target Albumin (Bos taurus) (UniProt P02769). Put plainly: compounds binding labelled BSA control protein – biochemical, small-molecule microarray, Alexa647 label, 635/667 nm fluorescence, artefact control for SMM control protein annotation, profiling panel (AID 1118).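 Note: score merges 667 nm emission intensity and signal-to-noise per printed compound spot.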 To be noted: BSA-A647 binding, fluorescence 635 nm, higher = more signal.
Assay [2] can be described thus: probe aXIP binding to arrayed compounds – biochemical, NeuroSMM set, 635/667 nm fluorescence, primary screen (AID 1119).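 Note: probe is the protein aXip251-270 applied at 1 µg/mL to compound-printed slides; binding of probe to printed compounds measured as 667 nm fluorescence plus signal to noise.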 To be noted: small-molecule microarray, higher = more signal, called active from +8 up or from −8 down.
The nature of assay [3]: probe aNOTCH3 binding on compound microarray – biochemical, small-molecule microarray, 635/667 nm fluorescence, primary screen (AID 1120).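 Note: probe is a biotin-tagged antibody raised against NOTCH3 rather than NOTCH3 protein; score merges spot fluorescence near 667 nm with spot signal to noise.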 To be noted: higher = more signal.
Assay [4] is described as follows: probe aNOTCH2 binding on compound microarray – biochemical, small-molecule microarray, 635/667 nm fluorescence, primary screen (AID 1121).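 Note: score merges feature fluorescence read at 667 nm with its signal to noise.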 To be noted: higher = more signal.
Assay [5] addresses Carbonic anhydrase 2 (Homo sapiens) (UniProt P00918). Put plainly: compounds binding carbonic anhydrase 2 – biochemical, small-molecule microarray, Alexa647-labelled CAII, profiling panel (AID 1122). To be noted: CAII-A647 binding fluorescence, higher = more signal.
The nature of assay [6]: COS7 lysate on small-molecule microarray, probe aHis, 635 nm (AID 1123).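 Note: z-score combines 667nm fluorescence intensity with signal-to-noise per printed compound spot.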 To be noted: COS7 cell lysate, fluorescence, higher = more signal.
The nature of assay [7]: probe aLAP1 signal on lysate-treated microarray – cell lysate, small-molecule microarray, COS7 lysate, primary screen (AID 1124).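 Note: lysate comes from COS7 cells expressing LAP1 and is applied at 0.3 µg/mL; score merges spot fluorescence near 667 nm with signal-to-noise over triplicate slides.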 To be noted: probe aLAP1, fluorescence, higher = more signal.
In assay [8] the test system is Sam68 (KHDRBS1). Put plainly: compounds binding KHDRBS1 protein – biochemical, small-molecule microarray, 635 nm fluorescence, primary screen (AID 1125).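 Note: score merges 667 nm channel intensity with signal to noise over triplicate slides.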 To be noted: higher = more signal.
For assay [9], the system named is Chordin-like protein 2 (CHRDL2). Put plainly: compounds binding chordin-like 2 – biochemical, small-molecule microarray, 635 nm fluorescence, primary screen (AID 1126).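 Note: printed compound slides probed with Chrdl2 protein at 4 µg/mL for 1 h at 4 C; score merges 667 nm emission intensity with signal to noise over three replicate slides.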 To be noted: fluorescence 635 nm, higher = more signal.
Assay [10] deals with Concanavalin-A (Canavalia ensiformis) (UniProt P02866). The experiment in a line: compounds binding concanavalin A lectin – biochemical, small-molecule microarray, Alexa647 label, 635 nm, artefact control for SMM control protein annotation, primary screen (AID 1127).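 Note: z combines 667 nm emission intensity with signal-to-noise across three replicate slides.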 To be noted: ConA-A647 binding fluorescence, higher = more signal.
Concanavalin-A (Canavalia ensiformis), sequence (P02866 whole entry, looked up): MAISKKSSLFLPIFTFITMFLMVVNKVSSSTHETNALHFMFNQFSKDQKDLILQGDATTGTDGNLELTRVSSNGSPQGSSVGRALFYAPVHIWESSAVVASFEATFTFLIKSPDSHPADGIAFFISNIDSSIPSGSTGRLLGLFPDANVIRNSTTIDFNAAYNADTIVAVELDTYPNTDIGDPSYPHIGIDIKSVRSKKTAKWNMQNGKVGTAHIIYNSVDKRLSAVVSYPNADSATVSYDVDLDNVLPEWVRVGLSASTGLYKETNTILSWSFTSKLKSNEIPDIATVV

Albumin (Bos taurus), sequence (P02769 whole entry, looked up): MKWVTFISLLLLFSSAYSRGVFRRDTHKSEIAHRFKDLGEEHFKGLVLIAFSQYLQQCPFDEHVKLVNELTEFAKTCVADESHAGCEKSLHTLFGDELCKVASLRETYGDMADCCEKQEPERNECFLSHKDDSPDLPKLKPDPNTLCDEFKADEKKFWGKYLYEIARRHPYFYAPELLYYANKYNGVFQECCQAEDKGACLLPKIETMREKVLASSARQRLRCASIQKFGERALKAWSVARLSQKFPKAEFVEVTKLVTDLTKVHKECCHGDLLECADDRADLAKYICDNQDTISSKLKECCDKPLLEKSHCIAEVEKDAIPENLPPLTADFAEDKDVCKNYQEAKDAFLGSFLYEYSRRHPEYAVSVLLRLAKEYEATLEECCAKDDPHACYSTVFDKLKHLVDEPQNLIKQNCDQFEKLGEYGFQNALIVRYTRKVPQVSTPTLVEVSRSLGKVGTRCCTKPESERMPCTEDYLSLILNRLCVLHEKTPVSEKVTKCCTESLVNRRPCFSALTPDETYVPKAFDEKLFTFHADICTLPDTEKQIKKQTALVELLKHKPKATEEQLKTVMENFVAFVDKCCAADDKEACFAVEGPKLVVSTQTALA

With `COC(=O)CC=C[C@H](C)[C@@H](OCc1ccccc1Br)C(C)C`, the composite z-score is -0.0311 in [1]; -0.0343 in [3]; -0.113 in [4]; -0.279 in assay [5]; 0.164 in assay [6]; 0.0326 in assay [7]. Further, the composite z-score in [8] is -0.385; in [9] it was 0.382; in assay [10], 0.112. Further, the composite Z-score in assay [2] is -0.0469 (inactive).
Turning to `CC[C@@H](c1ccccc1)n1c(=O)n2n(c1=O)[C@H]1[C@H](O)[C@@H]3O[C@@H]3C(=NOCC=C(C)CCC=C(C)C)[C@H]1CC2`, the composite z-score in assay [1] was -0.258; in [3], 0.192; in assay [4], -0.084; in assay [5] it was 0.406; in [6], 0.689; in assay [7], -0.194. Moreover, the composite z-score in [8] was 1.29; in [9], 0.552; in assay [10], 0.548. The composite Z-score in assay [2] is -0.183 (inactive).
As to `COC(=O)[C@H](C)NC(=O)CCC1CC(OC(=O)NCCc2ccc(F)cc2)CC2(CCCC(COC(=O)NCCc3ccc(Cl)cc3)O2)O1` (stereo not given in full), the composite z-score in assay [1] was -0.167; in assay [3], 0.0573; in assay [4] it was -0.0261; in assay [5], 0.0606; in assay [6] it was 0.925; in assay [7] it was 0.0391. The composite z-score stood at 1.07 in [8], 1.09 in assay [9] and 0.925 in assay [10]. In addition, in assay [2], the composite Z-score was 0.65 (inactive).
Consider `O=C1C[C@]2(c3ccc([N+](=O)[O-])cc3)C(=O)N(CCN3CCOCC3)c3cc(CO)ccc3[C@H]2N1CC12CC3CC(CC(C3)C1)C2`, for which the composite z-score is 0.89 in assay [1]; -0.185 in assay [3]; -0.174 in assay [4]; 0.185 in assay [5]; 0.253 in [6]; 0.713 in assay [7]. Also, the results for the composite z-score in assay [8], in [9] and in assay [10] were -0.631, -1.03 and -0.163, respectively. Further, in assay [2], the composite Z-score was 0.83 (inactive).
As to `CCN(CC)c1ccc(N2CC=CC34O[C@@H]5/C=C\CCC(C)OC(=O)C5[C@H]3C(=O)N(CCCO)[C@@H]4C2=O)cc1` (stereo not given in full), the composite z-score in assay [1] was -0.909; in assay [3] it was -0.185; in assay [4] it was -0.189; in [5] it was 0.868; in assay [6], -0.368; in assay [7], -0.0197. The results for the composite z-score in assay [8], in assay [9] and in [10] were -0.383, -0.618 and -0.608, respectively. Besides, the composite Z-score in [2] was 0.589 (inactive).
In the case of `CCCCCCc1nc(CCCc2cc3c(c(CCCCCC)n2)[Si](C(C)C)(C(C)C)O[C@H]3c2ccccc2)cc2c1[Si](C(C)C)(C(C)C)O[C@H]2c1ccccc1`, the composite z-score in assay [1] was -0.27; in [3], -0.0284; in assay [4], -0.14; in [5], -0.156; in assay [6], -0.0088; in [7], -0.0919. Further, the results for the composite z-score in assay [8], in assay [9] and in [10] were -0.14, -0.0538 and 0.314, respectively. Further, in assay [2], the composite Z-score was 0.248 (inactive).
Take `CO[C@H]([C@@H](C)[C@H](OC)c1ccccc1)[C@H](C)[C@@H](OC)[C@H](C)C(C)=O`: the composite z-score in [1] is -0.529; in [3] it was -0.13; in assay [4], -0.0551; in assay [5], -0.505; in assay [6], -0.74; in [7], -0.32. Also, the composite z-score in assay [8] was -1.24; in assay [9], -0.326; in assay [10] it was -2.34. The composite Z-score in assay [2] is 0.837 (inactive).
Turning to `CC(CCC(=O)OC[C@H]1O[C@H](C#Cc2ccccc2)C=C[C@@H]1Oc1ccc(C)cc1)=NO[C@@H](C)c1cn([C@H](CO)Cc2ccccc2)nn1`, the composite z-score was 0.0449 in assay [1]; 0.0026 in assay [3]; -0.0907 in assay [4]; -0.122 in assay [5]; -0.053 in [6]; -0.592 in [7]. Moreover, the composite z-score in assay [8] turned out to be 0.297; in assay [9] it was 0.145; in [10], 0.27. Further, in assay [2], the composite Z-score is -0.684 (inactive).
As to `CC(C)CON=C1C[C@@H](O)[C@@H](O)[C@@H]2[C@@H]3C(=O)N(Cc4ccccc4)C(=O)[C@@H]3CC[C@@H]12`, the composite z-score in [1] was 0.0737; in assay [3], -0.0679; in assay [4], -0.153; in assay [5] it was -0.111; in assay [6] it was -0.137; in assay [7], -0.0468. For the same compound, the composite z-score in assay [8] is 0.631; in assay [9], 0.716; in [10], -0.0393. Further, in assay [2], the composite Z-score is 0.156 (inactive).
Consider `O=C(CS)NCCCCCNC(=O)[C@@H]1C[C@@H]2C(=O)N[C@@H](Cc3ccccc3)C(=O)N2[C@@H]1c1ccc(O)cc1`, for which the composite z-score in [1] was -0.814; in assay [3], -0.0647; in assay [4], -0.0756; in assay [5] it was 0.674; in assay [6], 1.37; in assay [7], 0.154. In addition, the figures for the composite z-score in assay [8], in assay [9] and in assay [10] were 1.3, 0.617 and 0.874, respectively. The composite Z-score in [2] was 0.346 (inactive).
As for `O=C1[C@H]2[C@H]3[C@H](O)[C@H](O)CC(=NO[C@@H]4O[C@H](CO)[C@@H](O)[C@H](O)[C@H]4O)[C@H]3CC[C@H]2C(=O)N1C1CCCCC1`, the composite z-score in [1] is 0.785; in assay [3], 0.11; in assay [4], -0.112; in assay [5] it was 0.124; in assay [6] it was 0.197; in assay [7], 0.3. The composite z-score in [8] was 1.3; in [9], -0.298; in assay [10] it was -0.316. The composite Z-score in assay [2] is -0.0164 (inactive).
As for `O=C1O[C@@H](c2ccccc2)[C@@H](c2ccccc2)N2[C@@H](c3ccc(OCCO)cc3)[C@]3(C(=O)Nc4ccccc43)[C@@H](C(=O)N3CCN(c4ncccn4)CC3)[C@H]12`, the composite z-score in assay [1] is 0.162; in assay [3], 0.0824; in assay [4] it was -0.091; in assay [5], 0.403; in assay [6] it was 1.84; in assay [7] it was 0.88. Besides, the composite z-score in assay [8] was 1.3; in assay [9] it was 0.902; in assay [10], 1.15. In [2], the composite Z-score is 0.338 (inactive).
As to `CO[C@@H]1COC(=O)[C@H](C)NC(=O)[C@@H](C)COC(=O)CCC[C@H]1C`, the composite z-score was -0.163 in assay [1]; 0.111 in assay [3]; -0.161 in assay [4]; 0.409 in assay [5]; 0.421 in assay [6]; -0.0546 in [7]. Moreover, the figures for the composite z-score in assay [8], in assay [9] and in assay [10] were 0.769, 0.777 and -0.288, respectively. Moreover, the composite Z-score in assay [2] was -0.0735 (inactive).
For `COc1ccc([Si](C)(C)[C@@H]2[C@@H](CCO)O[C@]3(C(=O)N(Cc4ccc(NC(C)=O)cc4)c4ccccc43)[C@H]2C)cc1`, the composite z-score in [1] was determined as 0.78; in [3] it was 0.217; in assay [4], 0.0884; in assay [5], 0.574; in assay [6], 1.08; in assay [7] it was 0.222. Further, the composite z-score in [8] amounted to 1.15; in assay [9] it was 0.465; in assay [10] it was 1.1. In addition, the composite Z-score in [2] was 0.19 (inactive).
On to `C=CC[C@@H]1C=C[C@H](ON=C[C@@H](OC)[C@H](C)C=CCC(=O)OC)[C@@H](CO)O1`, for which the composite z-score in assay [1] is -0.286; in [3] it was 0.062; in assay [4], -0.0242; in assay [5], 0.131; in assay [6] it was 0.336; in assay [7] it was -0.108. The composite z-score is 0.496 in assay [8], 0.075 in assay [9] and -0.225 in assay [10]. The composite Z-score in assay [2] is 0.0176 (inactive).
